For some of these results: Measured potencies and affinities stand elsewhere.

One test can be described thus: rescue of polyQ-huntingtin neuronal dysfunction in worms, whole organism, C. elegans mechanosensory neurons, N-terminal huntingtin (AID 1599). The note with it: touch response, stronger effect = higher value.
For the molecule `CCCc1cc(=O)[nH]c(=S)[nH]1`, the rescue above control is -2.2.
The molecule `O=C(O)c1cccnc1` yielded a rescue above control of 2.74.
`CC(C[N+](C)(C)C)OC(N)=O` (stereo unspecified) returned a rescue above control of 20.6.
`NNC(=O)c1ccncc1`: the rescue above control was -6.58.

The next test in a line: inhibitors of mitochondrial cytochrome c release, biochemical, purified mitochondria (AID 1603).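 Note: mouse liver mitochondria challenged with calcium chloride; signal normalized to the plate average as 100%.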 The note with it: stronger effect = lower value.
For the molecule `CC12CC3CC(C)(C1)CC(N)(C3)C2`, the cytochrome c release ratio is 1.07.
Regarding `S=c1nc[nH]c2nc[nH]c12`, the cytochrome c release ratio was found to be 0.93.
On the same count and under the same terms, the same measure for `Oc1c(Cl)cc(Cl)c2cccnc12`: 0.8.
Regarding `OC(Cn1cncn1)(Cn1cncn1)c1ccc(F)cc1F`, the cytochrome c release ratio is 0.79.
Consider `NCCc1ccc(O)c(O)c1`, for which the cytochrome c release ratio stood at 0.92.
For the molecule `CN=C(NC#N)NCCSCc1nc[nH]c1C`, the cytochrome c release ratio was found to be 1.04.
As for `CC1COc2c(N3CCN(C)CC3)c(F)cc3c(=O)c(C(=O)O)cn1c23` (stereo unspecified), the cytochrome c release ratio worked out at 1.57.
As for `O=C(C1CCCCC1)N1CC(=O)N2CCc3ccccc3C2C1` (stereo unspecified), the cytochrome c release ratio was 0.99.
For `CCc1cc(C(N)=S)ccn1`, the cytochrome c release ratio came to 1.06.
Turning to `CC1=C(/C=C/C(C)=C/C=C/C(C)=C/C(=O)O)C(C)(C)CCC1`, the cytochrome c release ratio was determined as 3.67.
Consider `CCCCNc1cc(C(=O)O)cc(S(N)(=O)=O)c1Oc1ccccc1`, for which the cytochrome c release ratio was 1.53.
In the case of `O=c1[nH]cnc2[nH]ncc12`, the cytochrome c release ratio came out at 0.77.
`O=C1c2c(O)ccc(O)c2C(=O)c2c(NCCNCCO)ccc(NCCNCCO)c21`: the cytochrome c release ratio was 3.49.
Take `O=C(O)c1cc(=O)c2c(OCC(O)COc3cccc4oc(C(=O)O)cc(=O)c34)cccc2o1`: the cytochrome c release ratio came out at 0.89.
Same read-out and setting: the same measure for `CC(C)C(=O)Nc1ccc([N+](=O)[O-])c(C(F)(F)F)c1`: 0.83.
For the molecule `CC(COc1ccccc1)N(CCCl)Cc1ccccc1` (stereo unspecified), the cytochrome c release ratio is 4.04.
For the molecule `CC(=O)CC(c1ccccc1)c1c(O)c2ccccc2oc1=O` (stereo unspecified), the cytochrome c release ratio was 1.4.
For the molecule `NS(=O)(=O)c1cc2c(cc1Cl)NCNS2(=O)=O`, the cytochrome c release ratio came out at 1.08.
Regarding `CS(=O)(=O)OCCCCOS(C)(=O)=O`, the cytochrome c release ratio is 0.62.
For the molecule `NNCCc1ccccc1`, the cytochrome c release ratio came to 1.02.
On the same count and under the same terms, in the case of `CC1Cc2ccccc2N1NC(=O)c1ccc(Cl)c(S(N)(=O)=O)c1` (stereo unspecified) it was 0.89; in that of `CC(C)Cc1ccc(C(C)C(=O)O)cc1` (stereo unspecified), 0.94.
With `N[C@@H]1CONC1=O`, the cytochrome c release ratio was 0.8.
Regarding `CCN(Cc1ccncc1)C(=O)C(CO)c1ccccc1` (stereo unspecified), the cytochrome c release ratio turned out to be 1.14.
As to `CCCc1cc(=O)[nH]c(=S)[nH]1`, the cytochrome c release ratio worked out at 1.02.
In the case of `O=C(O)c1cccnc1`, the cytochrome c release ratio turned out to be 0.86.
As for `CC(C[N+](C)(C)C)OC(N)=O` (stereo unspecified), the cytochrome c release ratio was found to be 0.92.
Consider `COc1ccc(Cl)cc1C(=O)NCCc1ccc(S(=O)(=O)NC(=O)NC2CCCCC2)cc1`, for which the cytochrome c release ratio worked out at 1.09.
Turning to `NNC(=O)c1ccncc1`, the cytochrome c release ratio came to 1.2.

A further test in a line: inhibitors of polyQ protein aggregation (AID 1604). The settings on record: polyglutamine-induced protein aggregation inhibition assay; stronger effect = higher value; tested at 2.5 µM.
Turning to `CC12CC3CC(C)(C1)CC(N)(C3)C2`, the inhibition of aggregation stood at 35%.
Still for that read-out and setting: in the case of `S=c1nc[nH]c2nc[nH]c12` it was 66.2%.
On to `Oc1c(Cl)cc(Cl)c2cccnc12`, for which the inhibition of aggregation was -25.9%.
Consider `OC(Cn1cncn1)(Cn1cncn1)c1ccc(F)cc1F`, for which the inhibition of aggregation was found to be 0%.
The same measure, in the same setting: the same measure for `NCCc1ccc(O)c(O)c1`: 81.4%.
For `CN=C(NC#N)NCCSCc1nc[nH]c1C`, the inhibition of aggregation came to 58.9%.
Still for that read-out and setting: the same measure for `CC1COc2c(N3CCN(C)CC3)c(F)cc3c(=O)c(C(=O)O)cn1c23` (stereo unspecified): 67.8%; for `O=C(C1CCCCC1)N1CC(=O)N2CCc3ccccc3C2C1` (stereo unspecified): 65.4%; for `CCc1cc(C(N)=S)ccn1`: 78.8%.
The same measure, in the same setting: in the case of `CC1=C(/C=C/C(C)=C/C=C/C(C)=C/C(=O)O)C(C)(C)CCC1` it was 19.4%.
Still for that read-out and setting: in the case of `CCCCNc1cc(C(=O)O)cc(S(N)(=O)=O)c1Oc1ccccc1` it was 71.8%; in that of `O=c1[nH]cnc2[nH]ncc12`, 60.9%.
As to `O=C1c2c(O)ccc(O)c2C(=O)c2c(NCCNCCO)ccc(NCCNCCO)c21`, the inhibition of aggregation was 52.2%.
In the case of `O=C(O)c1cc(=O)c2c(OCC(O)COc3cccc4oc(C(=O)O)cc(=O)c34)cccc2o1`, the inhibition of aggregation was found to be 65.5%.
For the molecule `CC(C)C(=O)Nc1ccc([N+](=O)[O-])c(C(F)(F)F)c1`, the inhibition of aggregation was determined as 22.5%.
Same read-out and setting: the same measure for `CC(COc1ccccc1)N(CCCl)Cc1ccccc1` (stereo unspecified): 33.3%.
Turning to `CC(=O)CC(c1ccccc1)c1c(O)c2ccccc2oc1=O` (stereo unspecified), the inhibition of aggregation stood at 68.5%.
Same read-out and setting: the same measure for `NS(=O)(=O)c1cc2c(cc1Cl)NCNS2(=O)=O`: 3.17%; for `CS(=O)(=O)OCCCCOS(C)(=O)=O`: 54%.
For `NNCCc1ccccc1`, the inhibition of aggregation worked out at 15.4%.
Turning to `CC1Cc2ccccc2N1NC(=O)c1ccc(Cl)c(S(N)(=O)=O)c1` (stereo unspecified), the inhibition of aggregation came to 85.9%.
For the molecule `CC(C)Cc1ccc(C(C)C(=O)O)cc1` (stereo unspecified), the inhibition of aggregation was 47.1%.
As to `N[C@@H]1CONC1=O`, the inhibition of aggregation came out at 65.4%.
With `CCN(Cc1ccncc1)C(=O)C(CO)c1ccccc1` (stereo unspecified), the inhibition of aggregation came out at 87%.
In the case of `CCCc1cc(=O)[nH]c(=S)[nH]1`, the inhibition of aggregation was 48%.
`O=C(O)c1cccnc1`: the inhibition of aggregation is 67.8%.
In the case of `CC(C[N+](C)(C)C)OC(N)=O` (stereo unspecified), the inhibition of aggregation was -22.2%.
Still for that read-out and setting: the same measure for `COc1ccc(Cl)cc1C(=O)NCCc1ccc(S(=O)(=O)NC(=O)NC2CCCCC2)cc1`: 45%; for `NNC(=O)c1ccncc1`: 30.1%.

Another test is described as follows: enhancers of glutamate uptake in motor neurons, MN-1 cell line (AID 1612).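 Note: tested at 1 µM final; 0% = mean of DMSO vehicle wells on each plate; positive means more glutamate uptake than control and negative means less.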 The note with it: MN-1 motor neuron cells, stronger effect = higher value.
On to `CC12CC3CC(C)(C1)CC(N)(C3)C2`, for which the glutamate uptake change was 2.56%.
As to `S=c1nc[nH]c2nc[nH]c12`, the glutamate uptake change is 12.1%.
Regarding `Oc1c(Cl)cc(Cl)c2cccnc12`, the glutamate uptake change is -23%.
Turning to `OC(Cn1cncn1)(Cn1cncn1)c1ccc(F)cc1F`, the glutamate uptake change is -9.51%.
Regarding `NCCc1ccc(O)c(O)c1`, the glutamate uptake change came out at 17.9%.
The same measure, in the same setting: in the case of `CN=C(NC#N)NCCSCc1nc[nH]c1C` it was -5.55%; in that of `CC1COc2c(N3CCN(C)CC3)c(F)cc3c(=O)c(C(=O)O)cn1c23` (stereo unspecified), -4.74%.
Same read-out and setting: the same measure for `O=C(C1CCCCC1)N1CC(=O)N2CCc3ccccc3C2C1` (stereo unspecified): 7.89%; for `CCc1cc(C(N)=S)ccn1`: 15.8%; for `CC1=C(/C=C/C(C)=C/C=C/C(C)=C/C(=O)O)C(C)(C)CCC1`: -29.4%.
Still for that read-out and setting: in the case of `CCCCNc1cc(C(=O)O)cc(S(N)(=O)=O)c1Oc1ccccc1` it was -4.68%.
Take `O=c1[nH]cnc2[nH]ncc12`: the glutamate uptake change is -7.44%.
Still for that read-out and setting: in the case of `O=C1c2c(O)ccc(O)c2C(=O)c2c(NCCNCCO)ccc(NCCNCCO)c21` it was -30.1%; in that of `O=C(O)c1cc(=O)c2c(OCC(O)COc3cccc4oc(C(=O)O)cc(=O)c34)cccc2o1`, -4.58%; in that of `CC(C)C(=O)Nc1ccc([N+](=O)[O-])c(C(F)(F)F)c1`, -7.31%.
The same measure, in the same setting: in the case of `CC(COc1ccccc1)N(CCCl)Cc1ccccc1` (stereo unspecified) it was 18.7%; in that of `CC(=O)CC(c1ccccc1)c1c(O)c2ccccc2oc1=O` (stereo unspecified), -2.55%.
On the same count and under the same terms, in the case of `NS(=O)(=O)c1cc2c(cc1Cl)NCNS2(=O)=O` it was 8.53%; in that of `CS(=O)(=O)OCCCCOS(C)(=O)=O`, 14.5%; in that of `NNCCc1ccccc1`, 2.77%.
Turning to `CC1Cc2ccccc2N1NC(=O)c1ccc(Cl)c(S(N)(=O)=O)c1` (stereo unspecified), the glutamate uptake change is -15%.
On the same count and under the same terms, the same measure for `CC(C)Cc1ccc(C(C)C(=O)O)cc1` (stereo unspecified): 16.3%.
Take `N[C@@H]1CONC1=O`: the glutamate uptake change is -3.66%.
On the same count and under the same terms, the same measure for `CCN(Cc1ccncc1)C(=O)C(CO)c1ccccc1` (stereo unspecified): -2.09%; for `CCCc1cc(=O)[nH]c(=S)[nH]1`: 4.57%; for `O=C(O)c1cccnc1`: -8.8%.
On the same count and under the same terms, in the case of `CC(C[N+](C)(C)C)OC(N)=O` (stereo unspecified) it was -0.67%; in that of `COc1ccc(Cl)cc1C(=O)NCCc1ccc(S(=O)(=O)NC(=O)NC2CCCCC2)cc1`, 34.4%.
For `NNC(=O)c1ccncc1`, the glutamate uptake change is -15.1%.

Values taken from PubChem BioAssay.
